Bioassay records deposited in PubChem BioAssay by several laboratories.
A selection: hits, their analogues and other compounds. The true share with any hit is near 2.5%.
Rce1 inhib – blocks yeast Ras-converting enzyme; Q03530; yeast membranes, quenched prenylated peptide cleavage fluorescence; 290,000 tested, 0.27% active; calls only;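 active = fall in fluorescence gain of 50% or more versus controls, with final raw signal at or below 3038400; inconclusive = same 50% fall but final raw signal above 3038400; inactive = fall in fluorescence gain under 50%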
MEKK2mut PB1 HTS – signal of MEK5 binding to mutant human MEKK2 PB1 domain. bead flow cytometry, Alexa488-MEK5 binding to MEKK2 mutant. percent response, % at 10 µM. 290,000 tested, 0.35% active. AID 1530; in the data active = percent response above about 24%, passing the limit was not always enough
MEKK3 PB1 HTS – raises or lowers MEK5 binding to the human MEKK3 PB1 domain. binding response (% of control), % at 10 µM. 290,000 tested, 1.4% active. Q99759. bead-based flow cytometry, Alexa488-MEK5 binding to MEKK3; actives lie on both sides; 0 = blocked by unlabeled MEK5, 100 = vehicle;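 active = binding response more than 3 SD above or below the average of its plate-row segment, actives on both sides; inconclusive = wells at one plate position flagged as instrument error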;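 also: Alexa488 bead fluorescence after subtracting the streptavidin-only scavenger bead signal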
MEKK2wt PB1 HTS – raises or lowers MEK5 binding to wildtype human MEKK2 PB1 domain; 290,000 tested, 1.1% active; bead flow cytometry, Alexa488-MEK5 binding to MEKK2 WT; actives lie on both sides; binding response (% of control), % at 10 µM; Q9Y2U5; in the data active = binding response below about 67% or above about 130%; inconclusive = no clear call, values can overlap the other calls; inactive = in between
UBC13 inh – human UBC13 polyubiquitination inhibition; P61088; UBC13 polyubiquitin chain formation, TR-FRET; inhibition, % at 20 µM; 330,000 tested, 0.47% active; AID 485273; in the data active = inhibition above about 45%, passing the limit was not always enough; inconclusive = no clear call, values can overlap the other calls
Target sequence (P61088 whole entry, looked up): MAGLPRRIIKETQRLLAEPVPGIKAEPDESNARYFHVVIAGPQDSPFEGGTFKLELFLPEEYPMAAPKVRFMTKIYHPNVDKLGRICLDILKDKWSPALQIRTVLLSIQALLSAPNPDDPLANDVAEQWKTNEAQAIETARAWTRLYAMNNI
MEKK2wt confirm – raises or lowers MEK5 binding to wildtype human MEKK2, retest; shares compounds with MEKK3 PB1 HTS; bead flow cytometry, Alexa488-MEK5 binding to MEKK2 WT; actives lie on both sides; binding response (% of control), % at 10 µM; 5,900 tested, 2.4% active; AID 1892; in the data active = binding response below about 16% or above about 210%; inactive = in between
MEKK2mut-MEK5 – signal of MEK5 binding to mutant human MEKK2, retest. shares compounds with MEKK3 PB1 HTS. bead flow cytometry, Alexa488-MEK5 binding to MEKK2 mutant. percent response, % at 10 µM. 5,900 tested, 2% active. AID 1893; in the data active = percent response mostly above about 71%, no sharp cut-off; inactive = mostly below about 38%;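 also: higher means compound restores mutant binding toward wildtype level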
MEKK3 confirm – confirmation of inhibitors of MEK5 binding to human MEKK3. AID 1894. shares compounds with MEKK3 PB1 HTS. binding response (% of control), % at 10 µM. 5,900 tested, 1.8% active. bead flow cytometry, Alexa488-MEK5 binding to MEKK3; stronger effect = lower value;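 active = binding response below 72% of control, or above a set upper limit, though filed actives all read lower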
Casp3 UBC13 ctr – caspase-3 inhibition (UBC13 counter-screen). Recombinant caspase-3, Caspase-Glo 3/7 luminescence, 60 min. inhibition, % at 20 µM. shares compounds with UBC13 inh. AID 488856. 1,400 tested, 4% active;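 active = mean inhibition across replicates above about 26%, limit read from the data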
Target sequence (P42574 whole entry, looked up): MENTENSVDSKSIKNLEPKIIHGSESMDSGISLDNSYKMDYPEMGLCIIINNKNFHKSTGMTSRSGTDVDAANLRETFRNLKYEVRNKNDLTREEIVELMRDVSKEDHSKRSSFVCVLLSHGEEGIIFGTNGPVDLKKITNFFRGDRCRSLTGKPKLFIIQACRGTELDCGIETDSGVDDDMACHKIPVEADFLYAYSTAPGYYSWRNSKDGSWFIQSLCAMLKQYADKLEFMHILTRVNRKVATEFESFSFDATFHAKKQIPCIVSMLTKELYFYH
UBC13 conf – human UBC13 polyubiquitin inhibition, confirmed; shares compounds with UBC13 inh; UBC13 polyubiquitination, TR-FRET, biochemical; inhibition, % at 10 µM; 1,400 tested, 68% active; AID 488859; in the data active = inhibition above about 45%; inconclusive = no clear call, values can overlap the other calls
Numbers stand for hits; . = inactive; ? = inconclusive; / = not tested or not shown; + = active, no number.

SMILES	Rce1 inhib	MEKK2mut PB1 HTS	MEKK3 PB1 HTS	MEKK2wt PB1 HTS	UBC13 inh	Casp3 UBC13 ctr	UBC13 conf	others
O=C(O)CCN=CC1=C(O)CC(c2ccccc2)CC1=O (stereo unspecified)	.	.	.	.	.	/	/
O=C(Nc1nnc2n1CCS2)c1ccc(Br)o1	.	.	.	.	.	/	/
COc1ccc(S(=O)(=O)Nc2ccccc2C(=O)NCc2cccnc2)cc1	.	.	.	.	.	/	/
COc1ccc(CNC[C@@H](CCCCN(C)Cc2ccc(OC)cc2)N2C[C@H](c3ccccc3)N(CCc3ccc(Cl)c(Cl)c3)C(=O)C2=O)cc1	.	94	.	236	93	.	74	MEKK2wt confirm=240;MEKK2mut-MEK5=100;MEKK3 confirm=.
CN1CCN(CCCN2c3ccccc3Sc3ccc(C(F)(F)F)cc32)CC1	.	.	.	168	90	.	98	MEKK2wt confirm=.;MEKK2mut-MEK5=.;MEKK3 confirm=.
COc1ccc(CNC(=O)C2(CC3CC(c4ccccc4)=NO3)CCN(C(=O)OC(C)(C)C)CC2)cc1 (stereo unspecified)	.	.	.	.	77	.	.
c1ccc(C2(CN3CCNC[C@H]3Cc3cccc4ccccc34)CC2)cc1	.	/	/	/	59	.	48
NCC12CC3CC(C1)CC(c1ccc(Cl)cc1)(C3)C2	.	.	.	155	57	.	76	MEKK2wt confirm=.;MEKK2mut-MEK5=.;MEKK3 confirm=.
Cn1cccc1C(=O)OCC(=O)NC(=O)c1ccc(Cl)cc1	/	/	/	/	.	/	/
NC1=NC[C@H](CC2CCCCC2)N1CCc1cc(C(F)(F)F)cc(C(F)(F)F)c1	.	25	.	156	97	.	98	MEKK2wt confirm=.;MEKK2mut-MEK5=.;MEKK3 confirm=.
Cc1cc2cc(CNC(=S)NCc3ccccc3)ccc2n1C	.	.	.	.	.	/	/
CC(C)CNC(=O)COC(=O)c1cc(Cl)cc(Cl)c1N	/	.	.	.	.	/	/
Cc1ccc(NC(=O)CN(C)C(=O)c2ccc3[nH]c4c(c3c2)CC(C)CC4)cc1 (stereo unspecified)	/	/	/	/	66	.	48
CCCCn1c(N)c(N(CC(C)C)C(=O)c2ccc(OCC3CCCO3)cc2)c(=O)[nH]c1=O (stereo unspecified)	.	/	/	/	.	/	/
CC1(C)CCC[C@]2(C)C(CS(=O)c3ccccc3)=C(C=O)CC[C@@H]12 (stereo partly specified)	.	/	/	/	.	/	/
CN(C)CCOC(=O)c1ccc2[nH]c3c(c2c1)CSCC3	.	.	.	194	62	.	53	MEKK2wt confirm=.;MEKK2mut-MEK5=.;MEKK3 confirm=.
C#CCOCCOCCOCCNc1nc(N2CCN(C(=O)C(Cc3ccc(O)cc3)n3cc(C(N)C(C)CC)nn3)CC2)nc(N2CCN(C(=O)C(Cc3ccc(O)cc3)n3cc(C(N)C(C)CC)nn3)CC2)n1 (stereo unspecified)	.	.	.	145	49	.	.	MEKK2wt confirm=.;MEKK2mut-MEK5=.;MEKK3 confirm=.
CCC(C)[C@H]1CNCCN1CCc1cc(C(F)(F)F)cc(C(F)(F)F)c1 (stereo partly specified)	.	/	/	/	60	.	.
Nc1ccc2c(c1)C(=O)Cc1ccccc1S2	.	.	.	.	58	.	.
Cc1ccc(Nc2cc(C)nc(NCc3ccccc3)n2)cc1	.	.	.	151	56	.	83	MEKK2wt confirm=.;MEKK2mut-MEK5=.;MEKK3 confirm=.
CN1CCN(CC/C=C2/c3ccccc3Sc3ccc(S(=O)(=O)N(C)C)cc32)CC1	.	.	.	143	55	.	.	MEKK2wt confirm=.;MEKK2mut-MEK5=.;MEKK3 confirm=.
Fc1ccccc1-c1nc(NCc2ccco2)c2ccccc2n1	/	.	.	.	.	/	/
CCOc1ccc(Nc2nc(NCC3CCCO3)c3ccccc3n2)cc1 (stereo unspecified)	.	.	.	166	66	.	86	MEKK2wt confirm=.;MEKK2mut-MEK5=.;MEKK3 confirm=.
Cc1ccc(Nc2nc(NCc3ccco3)c3ccccc3n2)cc1	.	77	.	191	51	.	93	MEKK2wt confirm=.;MEKK2mut-MEK5=.;MEKK3 confirm=.
CCOC(=O)C1CCCN(CCC(=O)Nc2cccc(Cl)c2C)C1 (stereo unspecified)	.	.	.	.	.	/	/
SMILES	Rce1 inhib	MEKK2mut PB1 HTS	MEKK3 PB1 HTS	MEKK2wt PB1 HTS	UBC13 inh	Casp3 UBC13 ctr	UBC13 conf	others
CC(=O)c1cccc(S(=O)(=O)NCC2CCCCC2)c1	.	.	.	.	.	/	/
O=c1[nH]cc(NCCNc2ncc(C(F)(F)F)cc2Cl)c(=O)[nH]1	.	.	.	.	.	/	/
Nc1nc(N)nc(-c2cc(Cl)ccc2Cl)n1	.	.	.	.	.	/	/
C[C@H](CO)N1C[C@H](C)[C@@H](CN(C)S(=O)(=O)c2ccccc2)Oc2c(NC(=O)Nc3ccc(C(F)(F)F)cc3)cccc2C1=O	/	/	/	/	52	.	.
O=c1c(-c2ccc(Cl)cc2)coc2c(CN3CCOCC3)c(O)ccc12	.	.	.	.	.	/	/
CN1CCN(CC(=O)N2CCn3c4c(c5cc(C6CCCCC6)ccc53)CCCC42)CC1 (stereo unspecified)	.	84	.	253	90	.	103	MEKK2wt confirm=215;MEKK2mut-MEK5=.;MEKK3 confirm=.
CCOc1ccc(NS(=O)(=O)c2ccc(C(=O)N(C)Cc3cccc(OC)c3OC)cc2)cc1	/	.	.	.	.	/	/
FC(F)(F)c1cc(CO[C@@H]2CCCN[C@@H]2c2ccccc2)cc(C(F)(F)F)c1	/	/	/	/	58	.	55
CCCCN1C(=O)CC(C(=O)O)C1c1ccc(OC)cc1 (stereo unspecified)	.	.	.	.	.	/	/
O=C1/C(=C/c2ccc([N+](=O)[O-])cc2)C=C(c2ccccc2)N1c1ccccc1	.	.	.	.	.	/	/
CCC(C)NC(=O)C1CCN(S(=O)(=O)N2CCOCC2)CC1 (stereo unspecified)	.	.	.	.	.	/	/
COc1cc(OC)c(OC)cc1CN1CCN(S(=O)(=O)c2ccc(F)cc2)CC1	.	.	122	.	.	/	/	MEKK2wt confirm=.;MEKK2mut-MEK5=.;MEKK3 confirm=.
CC(C)COc1ccc(C(=O)Nc2cc(S(=O)(=O)N3CCOCC3)ccc2N2CCCC2)cc1	/	/	/	/	.	/	/
COc1cccc(OCC(O)CN2CCN(CCN3C(=O)c4cccc5cccc(c45)C3=O)CC2)c1 (stereo unspecified)	.	.	.	.	61	.	63
O=C1c2cccc3cccc(c23)C(=O)N1CCN1CCN(CC(O)COc2ccccc2)CC1 (stereo unspecified)	.	.	.	.	54	.	.
N#Cc1ccccc1NC(=O)CSc1ccc([N+](=O)[O-])cn1	.	.	.	.	.	/	/
O=C(NCCCN1CCOCC1)c1cc2c([nH]c3ccccc32)c(-c2cccc(Br)c2)n1	.	31	.	161	51	.	.	MEKK2wt confirm=.;MEKK2mut-MEK5=.;MEKK3 confirm=.
C[C@]12CCC3C(CC[C@H]4CCCC[C@]34C)C1CC[C@@]2(O)CNCCO (stereo partly specified)	.	27	.	139	64	.	.	MEKK2wt confirm=.;MEKK2mut-MEK5=.;MEKK3 confirm=.
